This note sets out measurements from PubChem BioAssay (NCI).

Molecules are shown by their SMILES. About 83,000 compounds went through this panel and 20% of them were active in at least one assay; those are over-represented in the sample as a whole.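 The endpoint reported here, percent growth, reads 100 for growth as untreated, 0 for no net growth and -100 for all cells dead.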 A number with no mark means an inactive call. Active and inactive are the calls of the source. The calls were made as follows: active = growth percent below 10; inactive = the rest.

Holding throughout (assay): NCI-60 one-dose screen, 48 h (100 = growth as untreated, 0 = no growth, -100 = all killed)
Holding throughout (conditions): 10 µM unless noted

Test [1] concerns T-47D breast.
Test [2] has as its system BT-549 breast.
Test [3] concerns MDA-MB-435 melanoma.
Test [4] relates to SW-620 colon.
In test [5] the test system is MCF7 breast.
For test [6], the system named is HCT-116 colon.
Test [7] deals with HCC-2998 colon.
The test system of test [8] is KM12 colon.

Consider `O=C(/C=C(\Nc1ccccc1)c1ccccc1)c1cn(-c2ccc([N+](=O)[O-])cc2)nn1`, for which the growth in test [1] is 96.4%; in test [2], 110%; in test [3], 102%; in test [4], 93.2%; in test [5], 103%; in test [6], 92.1%. Also, the results for the growth in test [7] and in test [8] were 103% and 110%, respectively.
On to `COc1cc(C2CC(c3ccc(C)cc3)=NN2C=O)ccc1OCCN(C)C` (stereo not given), for which the growth in test [1] is 90.6%; in test [2], 80.7%; in test [3] it was 102%; in test [4], 96.5%; in test [5], 92.5%; in test [6], 88.9%. Moreover, the values for the growth in test [7] and in test [8] were 98.4% and 101%, respectively.
For the compound `CCOC1Oc2ccccc2C(=O)/C1=N/c1nccs1` (stereo not given), the growth in test [1] was 66.5%; in test [2], 77.1%; in test [3], 104%; in test [4], 87.1%; in test [5], 79.1%; in test [6], 92.9%. For the same compound, the growth in test [7] was 99.7%; in test [8], 93.5%.
In the case of `N#CSCC1CC(O)(c2ccccc2)C(c2ccccc2)C(c2ccc(Cl)cc2)O1` (stereo not given), the growth in test [1] was -35.3% (active); in test [2] it was -57.8% (active); in test [3] it was -65.2% (active); in test [4], -76.2% (active); in test [5], -51.5% (active); in test [6], -92.9% (active). In addition, the growth was -86.2% (active) in test [7] and -96% (active) in test [8].
`O=C(CNC(=O)c1cccc2ccccc12)Nc1ccccc1Oc1ccc(O)cc1`: the growth in test [1] is 36.5% [5 µM]; in test [2], 58.5% [5 µM]; in test [3], -16.1% [5 µM] (active); in test [4], 28.9% [5 µM]; in test [5], 27.1% [5 µM]; in test [6], 15.9% [5 µM]. Further, the growth is 55.6% [5 µM] in test [7] and 30.1% [5 µM] in test [8].
In the case of `COC(=O)[C@H](Cc1cn(C)cn1)NC(=O)[C@@H](NC(=O)Nc1cc(C(F)(F)F)cc(C(F)(F)F)c1)C(C)C`, the growth in test [1] is -71.8% [100 µM] (active); in test [2], -98% [100 µM] (active); in test [3], -87.3% [100 µM] (active); in test [4] it was -47.5% [100 µM] (active); in test [5] it was -64.1% [100 µM] (active); in test [6], -91.6% [100 µM] (active). The growth in test [7] is -86.7% [100 µM] (active); in test [8], -88.7% [100 µM] (active).
With `Cc1cc(Cl)ccc1Nc1nc(C(F)(F)F)ccc1C(=O)N/N=C/c1ccc(Cl)cc1`, the growth is -0.161% (active) in test [1]; -7.4% (active) in test [2]; 37.1% in test [3]; 9.53% (active) in test [4]; 2.27% (active) in test [5]; -38.8% (active) in test [6]. Besides, the growth in test [7] is -13.3% (active); in test [8], 6.03% (active).
As to `CCSc1nc(Nc2ccc(S(=O)(=O)Nc3ccon3)cc2)c(C#N)c(-c2cccc(Br)c2)n1`, the growth was 81% in test [1]; 90.2% in test [2]; 102% in test [3]; 110% in test [4]; 79.2% in test [5]; 85% in test [6]. The results for the growth in test [7] and in test [8] were 106% and 95.1%, respectively.
In the case of `N#Cc1ccc(-c2csc(Nc3ccc4nc5n(c(=O)c4c3)CCC5)n2)cc1`, the growth in test [1] is 102%; in test [2], 98.4%; in test [3], 103%; in test [4], 103%; in test [5], 92%; in test [6], 96.2%. Moreover, the growth is 116% in test [7] and 103% in test [8].
In the case of `CN[C@@H]1C(OC2[C@H](O[C@H]3[C@H](O)[C@@H](O)[C@H](N=C(N)N)[C@@H](O)[C@@H]3N=C(N)N)OC(C)[C@]2(O)CO)OC(CO)C(O)C1O` (stereo not given in full), the growth in test [1] is 111%; in test [2] it was 112%; in test [3], 102%; in test [4] it was 104%; in test [5], 111%; in test [6], 105%. Also, the results for the growth in test [7] and in test [8] were 97.5% and 110%, respectively.
Consider `C(=C1c2ccccc2-c2ccccc21)c1ccncc1`, for which the growth in test [1] is 72.2%; in test [2], 38.6%; in test [3], -21.7% (active); in test [4], 17.1%; in test [5] it was 18.8%; in test [6], 16.4%. Besides, the growth in test [7] is 66.6%; in test [8], 18.5%.
Consider `O=C(Oc1cccc2ccccc12)c1ccccc1C(=O)c1ccccc1`, for which the growth in test [1] is 87.4%; in test [2] it was 99.7%; in test [3], 73.5%; in test [4], 99.4%; in test [5] it was 109%; in test [6], 82%. Also, the growth is 103% in test [7] and 92.2% in test [8].
Consider `O=C(CC1Sc2ccccc2NC1=O)NNc1cccc(Cl)c1Cl` (stereo not given), for which the growth in test [1] is 73%; in test [2], 89.1%; in test [3], 95.4%; in test [4], 87.3%; in test [5], 92.4%; in test [6] it was 87%. The figures for the growth in test [7] and in test [8] were 88.5% and 82.7%, respectively.
Take `CSc1nc(-c2ccc(O)cc2O)c2c(=O)[nH]c(Nc3ccc(S(=O)(=O)Nc4nc(C)cc(C)n4)cc3)nc2n1`: the growth in test [1] was 91.5%; in test [2], 87.1%; in test [3], 196%; in test [4] it was 108%; in test [5], 113%; in test [6], 101%. The growth in test [7] was 93.4%; in test [8], 102%.
On to `O=C(COc1cccc(/C=C2\Oc3ccc4ccccc4c3C2=O)c1)c1ccc([N+](=O)[O-])cc1`, for which the growth was 64% in test [1]; -81.9% (active) in test [2]; 90.8% in test [3]; 80% in test [4]; 49.3% in test [5]; 58.5% in test [6]. For the same compound, the growth in test [7] was 108%; in test [8], 88.3%.
